Screening results (PubChem BioAssay)
Sampled rows, rich in hits. Any-hit rate of the full collection: about 10%.
Luciferase inh: inhibitors of firefly (Photinus pyralis) luciferase | purified P. pyralis luciferase, luminescence, biochemical | P08659 | 76,000 tested, 2.5% active | Potency, µM (titrated, usually from 115 µM), most hits filed as inhibitors | AID 1347043; further: nearly all actives have a fitted effect of over 65% in size
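Biochemical qHTS: compound (6-point titration) added to 10uM D-luciferin plus 10uM ATP in Tris acetate pH 7.5 buffer with Mg, Tween-20 and BSA, then purified enzyme at 10nM; light output imaged.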
NPR1 antag: blocks ANP-stimulated signaling of human Npr1 receptor; HEK293 hNpr1 GloSensor cGMP, ANP-stimulated luminescence; Potency, µM (titrated, usually from 46.3 µM), inactives show at the top dose activity change, negative = inhibition, actives largely listed as inhibitors; 76,000 tested, 1.6% active; calls by dose curve; further: nearly all actives have a fitted effect of over 60% in size
Target sequence (P16066 whole entry, looked up): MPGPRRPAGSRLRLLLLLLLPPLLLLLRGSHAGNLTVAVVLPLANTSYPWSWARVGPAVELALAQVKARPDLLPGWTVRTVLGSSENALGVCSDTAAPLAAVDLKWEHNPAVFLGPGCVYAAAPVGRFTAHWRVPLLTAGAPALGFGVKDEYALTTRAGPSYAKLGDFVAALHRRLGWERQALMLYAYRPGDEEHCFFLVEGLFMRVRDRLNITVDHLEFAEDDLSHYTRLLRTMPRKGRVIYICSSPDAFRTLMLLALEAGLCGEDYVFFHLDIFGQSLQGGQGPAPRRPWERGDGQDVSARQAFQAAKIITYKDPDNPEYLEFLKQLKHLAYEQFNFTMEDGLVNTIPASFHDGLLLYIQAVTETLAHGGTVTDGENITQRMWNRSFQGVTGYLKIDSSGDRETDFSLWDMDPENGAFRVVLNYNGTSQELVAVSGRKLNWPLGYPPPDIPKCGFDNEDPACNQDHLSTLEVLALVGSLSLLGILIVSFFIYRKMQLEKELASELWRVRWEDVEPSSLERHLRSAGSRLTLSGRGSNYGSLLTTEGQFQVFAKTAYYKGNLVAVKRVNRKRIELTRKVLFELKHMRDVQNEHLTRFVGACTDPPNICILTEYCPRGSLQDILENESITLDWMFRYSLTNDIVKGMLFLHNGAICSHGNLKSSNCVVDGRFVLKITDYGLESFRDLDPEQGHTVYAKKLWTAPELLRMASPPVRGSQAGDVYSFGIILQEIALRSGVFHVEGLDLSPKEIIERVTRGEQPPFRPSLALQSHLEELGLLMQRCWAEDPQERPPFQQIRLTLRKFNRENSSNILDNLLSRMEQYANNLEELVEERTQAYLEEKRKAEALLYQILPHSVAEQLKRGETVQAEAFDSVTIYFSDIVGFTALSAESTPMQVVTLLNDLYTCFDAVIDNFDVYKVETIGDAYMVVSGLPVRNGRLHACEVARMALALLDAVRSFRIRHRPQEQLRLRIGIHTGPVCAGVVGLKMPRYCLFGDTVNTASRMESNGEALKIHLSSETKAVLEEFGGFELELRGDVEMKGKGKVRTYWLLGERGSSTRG
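Compound pre-incubated 30 min at room temperature on GloSensor-loaded HEK293 cells stably carrying hNpr1 and the pGS-40F cGMP biosensor. Stimulation uses hNppA at 0.1 nM final; luminescence is taken at baseline and 20 min post-agonist.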
GPT2 inh: inhibitors of human GPT2 alanine aminotransferase; Potency, µM (highest dose often 57.7 µM), without a hit: at the highest dose activity change, negative = inhibition, usual class: inhibitors; Recombinant GPT2, coupled pyruvate oxidase/HRP Amplex Red fluorescence; Q8TD30; 100,000 tested, 0.25% active; further: nearly all actives have a fitted effect of over 60% in size
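Fluorescence of coupled pyruvate oxidase/HRP/Amplex Red system (50uM Amplex, 30 min, dark) reports pyruvate formed by GPT2. Enzyme reaction: 10ng/uL GPT2, 2mM L-alanine, 250uM a-KG, 30 min room temperature, pH 7.5; 50uM AOA control.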
3T3 cytotox: kills NIH 3T3 cells | NIH 3T3 viability, CellTiter-Glo ATP luminescence, 48-72 h | Potency, µM (highest dose often 96.7 µM), for the others: at the highest dose activity change, negative = cytotoxicity, usual class: inhibitors | 94,000 tested, 4.3% active; further: nearly all actives have a fitted effect of over 55% in size
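Cytotoxicity is measured as loss of cellular ATP: NIH 3T3 cells (400/well) are exposed to compound for 48 or 72 hr at 37 °C, then CellTiter-Glo luminescence is imaged after 10 min at room temperature.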
HEK293 tox: kills HEK 293 cells; AID 1345083; 94,000 tested, 6.6% active; HEK 293 viability, ATP luminescence (CellTiter-Glo), 48-72 h; Potency, µM (titrated, usually from 115 µM), for inactives: at the top dose activity change, negative = cytotoxicity, actives largely listed as inhibitors; further: nearly all actives have a fitted effect of over 60% in size
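HEK 293 cells seeded at 250 cells/well were exposed to compound for 48 or 72 hr at 37 degree Celsius. Viability taken as ATP content by CellTiter-Glo luminescence.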
An asterisk follows results filed as active; [ ] = dose if it differs, or a comment. Unless noted, the call rests on the fitted dose curve; in most records, active means well fitted curve in the direction sought with a large enough effect; inconclusive means small, poorly fitted or top-dose-only effect, or another doubt; inactive means no such curve, though single readings can be large; an effect the other way counts as inactive or inconclusive. On the % scale 0 is the no-effect control and ±100 the full control effect; potency means the concentration at half of the fitted maximal effect.

Results for Cc1cc(Nc2ncncc2-c2nc(-c3ccccc3)no2)ccc1F ?
Luciferase inh: inactive; NPR1 antag: -0.4%; GPT2 inh: inactive; 3T3 cytotox: inactive; HEK293 tox: -14.4%

How did Cc1onc(-c2ccccc2Cl)c1C(=O)N(C)c1ccc(Cl)cc1 do in these assays?
GPT2 inh: inactive

How did COCc1ccc2c(c1)c(OC(C)(C)C(=O)NCC[S+](C)(=O)[O-])nn2Cc1ccccc1 do in these assays?
Luciferase inh: inactive; NPR1 antag: -0.6%; GPT2 inh: 2.7%; 3T3 cytotox: 35.5µM*; HEK293 tox: -26.0%

Results for CCc1ccc(NC(=O)N2CCCC(c3noc(COc4ccccc4F)n3)C2)cc1 (stereo not given) ?
Luciferase inh: 2.24µM*; NPR1 antag: inconclusive; GPT2 inh: inactive; 3T3 cytotox: inconclusive; HEK293 tox: inconclusive

Results for COc1cccc(-c2cc(C(=O)NCc3c(C)cc(C)[nH]c3=O)c3c(c2)N(C(C)C)CCO3)c1OC ?
Luciferase inh: inactive; NPR1 antag: 0.7%; GPT2 inh: 0.2%; 3T3 cytotox: inconclusive; HEK293 tox: 79.4µM*

Results for CC(=O)c1cc(CN2CCOC(CCCc3ccccc3)C2)cs1 (stereo not given) ?
Luciferase inh: inactive; NPR1 antag: inconclusive; GPT2 inh: -5.4%; 3T3 cytotox: -26.8%; HEK293 tox: inconclusive

What do the screens show for `COc1ccc(CCNC(=O)c2nc3sccn3c2-c2ccc(F)cc2)cc1`?
GPT2 inh: -11.7%[88.5 µM]; 3T3 cytotox: -7.3%[138 µM]; HEK293 tox: inactive

Results for COc1cc(F)ccc1-c1cc2c(ccn2Cc2ccncc2)c(N2CCOCC2)n1 ?
Luciferase inh: inactive; NPR1 antag: -9.6%[70.6 µM]; GPT2 inh: 1.5%[88.5 µM]; 3T3 cytotox: inconclusive; HEK293 tox: 79.4µM*

Results for COc1ccccc1-c1cc(C(=O)N(C)CC#N)c2cnn(C)c2n1 ?
3T3 cytotox: -28.3%; HEK293 tox: -18.4%

What do the screens show for `O=C(Cc1ccccc1F)N1CCOc2ccc(CN3CCc4ccccc4C3)cc2C1`?
Luciferase inh: inactive; NPR1 antag: -29.0%; GPT2 inh: 1.3%; 3T3 cytotox: -27.8%; HEK293 tox: 44.7µM*

What do the screens show for `C[S+](=O)([O-])c1ccc(-c2nnc3ccc(C(=O)NCC4CC4)cn23)cc1`?
GPT2 inh: inactive; 3T3 cytotox: -3.4%; HEK293 tox: -5.6%

How did COCCn1ccc2c(C3=CCOCC3)nc(-c3ccc4c(c3)CNC4=O)cc21 do in these assays?
Luciferase inh: inconclusive; NPR1 antag: -0.8%[70.6 µM]; GPT2 inh: -20.9%[88.5 µM]; 3T3 cytotox: inconclusive; HEK293 tox: inconclusive

How did Cc1nc(CN2C(=O)OC3(CCN(C(=O)c4scnc4C)CC3)C2(C)c2ccccc2)cs1 (stereo not given) do in these assays?
Luciferase inh: inactive; NPR1 antag: -0.6%; GPT2 inh: inactive; 3T3 cytotox: 28.2µM*; HEK293 tox: -14.0%

How did COc1cc2c(cc1OC)C(CNC(=O)c1cccs1)N(C(=O)Nc1cccc(F)c1)CC2 (stereo not given) do in these assays?
Luciferase inh: inactive; NPR1 antag: -3.2%; GPT2 inh: -14.2%; 3T3 cytotox: -18.6%; HEK293 tox: inconclusive

How did CCOC(=O)c1ccc(CNC(=O)N2CCC[C@H](n3c(=O)n(C)c4cccnc43)C2)cc1 do in these assays?
GPT2 inh: inactive; 3T3 cytotox: inconclusive; HEK293 tox: inconclusive

How did Cc1ccc(-c2cc3c(=O)n(CCNC(=O)Cc4c[nH]c5ccccc45)ccn3n2)c(C)c1 do in these assays?
Luciferase inh: inconclusive; NPR1 antag: inconclusive; GPT2 inh: -2.9%; 3T3 cytotox: -27.3%; HEK293 tox: 39.8µM*

How did Cc1ccccc1C(=O)N1CCC(CCC(=O)N2CCN(c3ccccn3)CC2)CC1 do in these assays?
Luciferase inh: 31.6µM*; NPR1 antag: 1.2%; GPT2 inh: 0.1%; 3T3 cytotox: -14.8%; HEK293 tox: inconclusive

How did COCc1ccc2c(c1)c(OC(C)(C)C(=O)NCCN1CCOCC1)nn2Cc1ccccc1 do in these assays?
Luciferase inh: inactive; NPR1 antag: 1.6%; GPT2 inh: -5.4%; 3T3 cytotox: inconclusive; HEK293 tox: inconclusive

Results for CCS(=O)(=O)N1CCC(c2noc(COc3ccc(F)cc3)n2)C1 (stereo not given) ?
Luciferase inh: inactive; NPR1 antag: -3.9%; GPT2 inh: -1.7%; 3T3 cytotox: -8.5%; HEK293 tox: inconclusive

What do the screens show for `CNc1nc(Nc2ccc(C(=O)N3CCOCC3)cc2OC)ncc1Cl`?
GPT2 inh: 1.8%

What do the screens show for `Cc1noc2c(-c3cccc(CO)c3)cc(-c3cccc(C(F)(F)F)c3)nc12`?
Luciferase inh: inactive; NPR1 antag: -2.9%[70.6 µM]; GPT2 inh: -6.4%[88.5 µM]; 3T3 cytotox: 25.1µM*; HEK293 tox: 44.7µM*

What do the screens show for `COc1ccc(-c2cc(-c3c(C)noc3C)c3cncn3c2)cc1`?
Luciferase inh: inactive; NPR1 antag: -3.0%[70.6 µM]; GPT2 inh: -13.6%[88.5 µM]; 3T3 cytotox: inconclusive; HEK293 tox: inconclusive

Results for Cc1ccc(C(=O)N2CCCCCCNC(=O)[C@@H]3C[C@@H](c4nc(-c5cccnc5)no4)C[C@@H]32)s1 ?
Luciferase inh: inactive; NPR1 antag: 0.3%; GPT2 inh: inactive; 3T3 cytotox: -23.8%; HEK293 tox: 1.1%

What do the screens show for `O=C(NCc1ccccc1Cl)c1cn2cc(-c3ccccc3)sc2n1`?
GPT2 inh: -1.5%; 3T3 cytotox: -13.6%; HEK293 tox: -1.1%

What do the screens show for `COc1cccc(-c2nc(-c3c(C)noc3C)cc3c2cc(C)n3C)c1OC`?
Luciferase inh: inactive; NPR1 antag: 2.5%[70.6 µM]; GPT2 inh: -2.2%[88.5 µM]; 3T3 cytotox: 25.1µM*; HEK293 tox: inconclusive

What do the screens show for `Cn1ncc2c(C(=O)NCCc3ccccn3)cc(-c3cccc(C(F)(F)F)c3)nc21`?
3T3 cytotox: inconclusive; HEK293 tox: 31.6µM*

Results for N[C@@H]1CN(c2ncccn2)C[C@H]1CO ?
Luciferase inh: inactive; NPR1 antag: -0.8%; GPT2 inh: 0.3%; 3T3 cytotox: -6.2%; HEK293 tox: inconclusive

Results for O=C(NCc1ccccc1)C1CCN(Cc2ccccc2-c2ccccc2F)CC1 ?
3T3 cytotox: inconclusive; HEK293 tox: 50.1µM*

Results for Cc1nc(CCC(=O)NCc2cc(Cl)cc3c(C)c(-c4ccccc4)[nH]c23)n[nH]1 ?
Luciferase inh: 31.6µM*; NPR1 antag: -1.5%; GPT2 inh: 0.2%; 3T3 cytotox: inconclusive; HEK293 tox: inconclusive

How did COCC1CN(C2CCC2)CC12CCN(C(=O)CCCc1ccccc1)CC2 (stereo not given) do in these assays?
GPT2 inh: -12.7%; 3T3 cytotox: inconclusive; HEK293 tox: 31.6µM*

What do the screens show for `Cc1ccccc1[C@H]1C[C@@H](O)[C@@H](O)[C@@H]1NC(=O)c1nc2ccccc2s1`?
Luciferase inh: inactive; NPR1 antag: -10.6%[70.6 µM]; GPT2 inh: 0.5%[88.5 µM]; 3T3 cytotox: inconclusive; HEK293 tox: inconclusive
